# ChEMBL document CHEMBL1961873, “Compounds: GSK PKIS; Assays: Nanosyn kinase panel” (2012)
# Columns and labels:
# [1] = molecular target: Serine/threonine-protein kinase MARK2 (Homo sapiens) (UniProt Q7KZI7); details: at 1 µM
# [2] = molecular target: PAS domain-containing serine/threonine-protein kinase (Homo sapiens) (UniProt Q96RG2); details: at 0.1 µM
# [3] = molecular target: PAS domain-containing serine/threonine-protein kinase (Homo sapiens) (UniProt Q96RG2); details: at 1 µM
# [4] = molecular target: Phosphorylase b kinase gamma catalytic chain, skeletal muscle/heart isoform (Homo sapiens) (UniProt Q16816); details: at 0.1 µM
# [5] = molecular target: Phosphorylase b kinase gamma catalytic chain, skeletal muscle/heart isoform (Homo sapiens) (UniProt Q16816); details: at 1 µM
# [6] = molecular target: T1, Phosphorylase b kinase gamma catalytic chain, liver/testis isoform (Homo sapiens) (UniProt P15735); details: at 0.1 µM
# T1 sequence (whole entry): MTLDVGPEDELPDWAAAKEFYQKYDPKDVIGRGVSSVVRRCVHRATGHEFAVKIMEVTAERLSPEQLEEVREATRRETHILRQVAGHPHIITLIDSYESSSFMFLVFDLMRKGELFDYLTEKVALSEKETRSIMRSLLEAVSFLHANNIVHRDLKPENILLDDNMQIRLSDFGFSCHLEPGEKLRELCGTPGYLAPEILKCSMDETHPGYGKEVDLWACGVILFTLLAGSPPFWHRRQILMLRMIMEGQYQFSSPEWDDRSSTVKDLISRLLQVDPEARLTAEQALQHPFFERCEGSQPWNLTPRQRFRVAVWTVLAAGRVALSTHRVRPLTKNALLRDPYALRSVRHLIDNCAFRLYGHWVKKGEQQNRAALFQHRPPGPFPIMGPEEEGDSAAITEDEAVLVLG
# [7] = molecular target: T1, Phosphorylase b kinase gamma catalytic chain, liver/testis isoform (Homo sapiens); details: at 1 µM
# [8] = molecular target: Serine/threonine-protein kinase pim-1 (Homo sapiens) (UniProt P11309); details: at 0.1 µM
# [9] = molecular target: Serine/threonine-protein kinase pim-1 (Homo sapiens) (UniProt P11309); details: at 1 µM
# [10] = molecular target: Serine/threonine-protein kinase pim-2 (Homo sapiens) (UniProt Q9P1W9); details: at 0.1 µM
# [11] = molecular target: Serine/threonine-protein kinase pim-2 (Homo sapiens) (UniProt Q9P1W9); details: at 1 µM
# [12] = molecular target: Serine/threonine-protein kinase pim-3 (Homo sapiens) (UniProt Q86V86); details: at 0.1 µM
# [13] = molecular target: Serine/threonine-protein kinase pim-3 (Homo sapiens) (UniProt Q86V86); details: at 1 µM
# [14] = molecular target: T2, MAP kinase-activated protein kinase 5 (Homo sapiens) (UniProt Q8IW41); details: at 0.1 µM
# T2 sequence (whole entry): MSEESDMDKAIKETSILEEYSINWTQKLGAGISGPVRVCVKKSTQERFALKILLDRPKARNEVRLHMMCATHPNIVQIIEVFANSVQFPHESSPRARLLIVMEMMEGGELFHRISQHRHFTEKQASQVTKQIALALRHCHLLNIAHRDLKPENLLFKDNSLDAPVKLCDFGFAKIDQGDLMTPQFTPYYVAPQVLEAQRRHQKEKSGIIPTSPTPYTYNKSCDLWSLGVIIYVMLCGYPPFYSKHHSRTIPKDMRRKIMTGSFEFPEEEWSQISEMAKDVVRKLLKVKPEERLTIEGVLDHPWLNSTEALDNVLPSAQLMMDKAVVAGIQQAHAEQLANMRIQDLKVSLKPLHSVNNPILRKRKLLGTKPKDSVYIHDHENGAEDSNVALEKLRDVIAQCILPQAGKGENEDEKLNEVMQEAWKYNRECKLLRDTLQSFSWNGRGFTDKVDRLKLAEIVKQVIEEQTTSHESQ
# [15] = molecular target: T2, MAP kinase-activated protein kinase 5 (Homo sapiens); details: at 1 µM
# [16] = molecular target: Serine/threonine-protein kinase SIK1 (Homo sapiens) (UniProt P57059); details: at 1 µM
# [17] = molecular target: Serine/threonine-protein kinase SIK2 (Homo sapiens) (UniProt Q9H0K1); details: at 0.1 µM
# [18] = molecular target: T3, Serine/threonine-protein kinase TBK1 (Homo sapiens) (UniProt Q9UHD2); details: at 0.1 µM;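 further: values are the mean TBK1 inhibition, taken from the GSK PKIS screening data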
# T3 sequence (whole entry): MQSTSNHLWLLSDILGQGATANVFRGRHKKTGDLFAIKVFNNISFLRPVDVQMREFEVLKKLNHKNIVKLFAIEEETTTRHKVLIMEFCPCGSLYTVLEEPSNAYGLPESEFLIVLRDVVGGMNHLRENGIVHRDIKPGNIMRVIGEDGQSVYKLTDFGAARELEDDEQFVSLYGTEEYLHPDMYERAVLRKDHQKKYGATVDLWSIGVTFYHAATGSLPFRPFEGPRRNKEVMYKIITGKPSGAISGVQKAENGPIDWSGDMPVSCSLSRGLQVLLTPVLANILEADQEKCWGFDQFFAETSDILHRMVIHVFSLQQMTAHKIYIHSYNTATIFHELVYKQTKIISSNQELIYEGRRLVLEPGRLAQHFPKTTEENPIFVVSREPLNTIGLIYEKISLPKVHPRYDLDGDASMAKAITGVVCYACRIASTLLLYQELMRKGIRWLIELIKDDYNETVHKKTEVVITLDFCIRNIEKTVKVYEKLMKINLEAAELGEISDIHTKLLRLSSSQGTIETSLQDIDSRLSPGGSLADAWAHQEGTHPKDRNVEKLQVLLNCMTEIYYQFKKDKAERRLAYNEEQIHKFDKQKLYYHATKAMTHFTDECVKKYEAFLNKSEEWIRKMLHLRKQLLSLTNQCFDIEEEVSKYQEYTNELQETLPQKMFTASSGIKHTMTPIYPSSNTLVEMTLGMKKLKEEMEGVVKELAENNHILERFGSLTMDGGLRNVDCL
# [19] = molecular target: Serine/threonine-protein kinase SIK1 (Homo sapiens) (UniProt P57059); details: at 0.1 µM
# [20] = molecular target: Serine/threonine-protein kinase SIK2 (Homo sapiens) (UniProt Q9H0K1); details: at 1 µM
# Sequence of Serine/threonine-protein kinase MARK2 (Homo sapiens) (Q7KZI7 whole entry, the tested form may be a part): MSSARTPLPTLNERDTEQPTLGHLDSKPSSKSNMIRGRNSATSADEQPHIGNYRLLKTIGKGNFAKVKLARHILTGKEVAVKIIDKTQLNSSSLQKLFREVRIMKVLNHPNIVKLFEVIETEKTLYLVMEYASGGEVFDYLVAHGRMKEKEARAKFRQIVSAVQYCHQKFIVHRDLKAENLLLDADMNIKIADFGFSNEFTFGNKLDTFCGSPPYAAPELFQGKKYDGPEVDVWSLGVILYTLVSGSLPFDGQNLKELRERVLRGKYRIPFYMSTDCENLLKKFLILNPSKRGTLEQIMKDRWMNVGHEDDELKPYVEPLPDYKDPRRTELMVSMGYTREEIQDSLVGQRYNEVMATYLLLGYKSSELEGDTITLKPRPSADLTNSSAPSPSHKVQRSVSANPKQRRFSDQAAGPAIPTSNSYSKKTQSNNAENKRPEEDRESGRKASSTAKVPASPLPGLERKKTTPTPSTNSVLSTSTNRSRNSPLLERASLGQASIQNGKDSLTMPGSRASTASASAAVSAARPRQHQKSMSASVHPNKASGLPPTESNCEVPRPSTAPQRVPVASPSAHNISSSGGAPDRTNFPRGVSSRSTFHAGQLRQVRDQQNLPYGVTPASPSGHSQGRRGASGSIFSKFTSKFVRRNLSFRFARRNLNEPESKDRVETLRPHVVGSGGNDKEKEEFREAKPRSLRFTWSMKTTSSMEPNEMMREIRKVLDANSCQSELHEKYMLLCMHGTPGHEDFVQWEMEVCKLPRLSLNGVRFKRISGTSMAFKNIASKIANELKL
# Sequence of Serine/threonine-protein kinase pim-2 (Homo sapiens) (Q9P1W9 whole entry, looked up): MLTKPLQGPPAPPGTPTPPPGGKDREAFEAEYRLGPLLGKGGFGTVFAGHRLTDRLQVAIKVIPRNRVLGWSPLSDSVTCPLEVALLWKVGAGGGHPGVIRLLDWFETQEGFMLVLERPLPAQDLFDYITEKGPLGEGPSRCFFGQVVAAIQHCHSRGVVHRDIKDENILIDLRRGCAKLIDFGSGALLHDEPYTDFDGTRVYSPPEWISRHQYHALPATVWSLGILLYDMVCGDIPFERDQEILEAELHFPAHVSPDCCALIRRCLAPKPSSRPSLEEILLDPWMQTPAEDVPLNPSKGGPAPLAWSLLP
# Sequence of Serine/threonine-protein kinase pim-1 (Homo sapiens) (P11309 whole entry, looked up): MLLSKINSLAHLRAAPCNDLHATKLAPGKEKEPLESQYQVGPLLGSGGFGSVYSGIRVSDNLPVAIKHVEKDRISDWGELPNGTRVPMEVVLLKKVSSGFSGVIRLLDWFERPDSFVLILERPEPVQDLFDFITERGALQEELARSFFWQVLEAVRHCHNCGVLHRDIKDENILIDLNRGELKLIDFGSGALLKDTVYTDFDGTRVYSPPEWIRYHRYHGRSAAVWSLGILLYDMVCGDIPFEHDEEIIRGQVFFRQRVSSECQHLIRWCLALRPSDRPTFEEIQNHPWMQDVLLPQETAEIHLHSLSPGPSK
# Sequence of Serine/threonine-protein kinase SIK1 (Homo sapiens) (P57059 whole entry): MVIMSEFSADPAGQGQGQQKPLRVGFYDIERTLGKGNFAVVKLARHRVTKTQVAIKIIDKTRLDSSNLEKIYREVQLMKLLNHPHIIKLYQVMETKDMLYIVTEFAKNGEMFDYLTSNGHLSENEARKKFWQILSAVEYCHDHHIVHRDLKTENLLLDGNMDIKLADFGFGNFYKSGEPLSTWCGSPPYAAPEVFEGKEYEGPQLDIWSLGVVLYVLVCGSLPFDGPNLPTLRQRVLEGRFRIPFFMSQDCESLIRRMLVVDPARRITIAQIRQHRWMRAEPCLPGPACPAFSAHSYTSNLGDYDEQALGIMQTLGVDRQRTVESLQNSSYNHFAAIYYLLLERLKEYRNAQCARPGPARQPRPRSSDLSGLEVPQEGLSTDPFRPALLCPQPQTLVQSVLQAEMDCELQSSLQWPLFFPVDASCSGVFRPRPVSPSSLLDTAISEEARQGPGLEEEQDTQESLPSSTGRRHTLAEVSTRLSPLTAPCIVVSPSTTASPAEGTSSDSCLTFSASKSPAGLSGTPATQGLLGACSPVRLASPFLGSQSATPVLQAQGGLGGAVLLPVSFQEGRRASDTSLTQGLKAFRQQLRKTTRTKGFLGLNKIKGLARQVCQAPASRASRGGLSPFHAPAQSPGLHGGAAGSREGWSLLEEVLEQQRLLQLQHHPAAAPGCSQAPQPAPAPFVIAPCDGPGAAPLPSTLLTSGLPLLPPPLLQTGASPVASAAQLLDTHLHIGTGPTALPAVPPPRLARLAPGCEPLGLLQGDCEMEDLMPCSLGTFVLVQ
# Sequence of Phosphorylase b kinase gamma catalytic chain, skeletal muscle/heart isoform (Homo sapiens) (Q16816 whole entry, looked up, canonical isoform): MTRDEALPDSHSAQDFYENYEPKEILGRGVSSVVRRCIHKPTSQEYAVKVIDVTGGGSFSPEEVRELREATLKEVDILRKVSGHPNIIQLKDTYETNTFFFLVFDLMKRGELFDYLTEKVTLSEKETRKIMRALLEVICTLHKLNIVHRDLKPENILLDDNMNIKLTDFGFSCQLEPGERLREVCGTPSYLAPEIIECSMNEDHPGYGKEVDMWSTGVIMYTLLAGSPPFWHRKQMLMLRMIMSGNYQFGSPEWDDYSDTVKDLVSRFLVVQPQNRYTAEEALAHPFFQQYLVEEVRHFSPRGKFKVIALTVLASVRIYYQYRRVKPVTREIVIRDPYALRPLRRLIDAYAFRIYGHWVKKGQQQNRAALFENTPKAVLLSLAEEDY
# Sequence of PAS domain-containing serine/threonine-protein kinase (Homo sapiens) (Q96RG2 whole entry, the tested form may be a part, canonical isoform): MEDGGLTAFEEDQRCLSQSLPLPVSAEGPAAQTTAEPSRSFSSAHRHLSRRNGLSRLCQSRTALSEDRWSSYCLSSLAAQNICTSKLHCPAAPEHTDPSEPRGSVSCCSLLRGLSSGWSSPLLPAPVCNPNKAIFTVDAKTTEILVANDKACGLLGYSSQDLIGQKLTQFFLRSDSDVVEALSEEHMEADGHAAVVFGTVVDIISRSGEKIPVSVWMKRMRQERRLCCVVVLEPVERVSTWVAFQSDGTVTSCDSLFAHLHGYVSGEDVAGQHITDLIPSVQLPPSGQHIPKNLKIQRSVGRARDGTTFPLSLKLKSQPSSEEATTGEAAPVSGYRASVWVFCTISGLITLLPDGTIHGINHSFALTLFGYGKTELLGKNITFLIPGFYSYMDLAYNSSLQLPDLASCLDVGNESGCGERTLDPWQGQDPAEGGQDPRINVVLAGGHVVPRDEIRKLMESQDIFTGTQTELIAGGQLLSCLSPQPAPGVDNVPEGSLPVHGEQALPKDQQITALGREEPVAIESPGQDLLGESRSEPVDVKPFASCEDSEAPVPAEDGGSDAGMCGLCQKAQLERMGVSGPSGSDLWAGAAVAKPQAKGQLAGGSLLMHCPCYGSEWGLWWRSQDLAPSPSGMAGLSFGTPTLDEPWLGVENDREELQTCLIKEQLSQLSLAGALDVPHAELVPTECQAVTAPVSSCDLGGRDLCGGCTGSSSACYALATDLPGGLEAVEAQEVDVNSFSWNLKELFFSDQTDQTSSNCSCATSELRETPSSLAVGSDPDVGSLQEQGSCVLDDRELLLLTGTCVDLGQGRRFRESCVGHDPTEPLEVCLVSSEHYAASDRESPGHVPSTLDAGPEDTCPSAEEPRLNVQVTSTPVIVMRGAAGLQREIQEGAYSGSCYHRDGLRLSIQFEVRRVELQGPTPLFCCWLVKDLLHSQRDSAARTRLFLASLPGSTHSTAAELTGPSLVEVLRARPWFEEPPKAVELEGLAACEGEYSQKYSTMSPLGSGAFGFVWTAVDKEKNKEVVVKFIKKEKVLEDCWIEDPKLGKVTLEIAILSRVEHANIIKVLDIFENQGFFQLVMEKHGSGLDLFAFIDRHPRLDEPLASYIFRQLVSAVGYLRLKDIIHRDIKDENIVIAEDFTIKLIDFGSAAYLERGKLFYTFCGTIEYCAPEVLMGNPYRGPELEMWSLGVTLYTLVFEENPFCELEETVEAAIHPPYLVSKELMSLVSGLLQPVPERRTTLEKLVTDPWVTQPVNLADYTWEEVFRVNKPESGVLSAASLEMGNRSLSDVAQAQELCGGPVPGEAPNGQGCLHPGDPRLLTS
Compound,inhibition [1],inhibition [2],inhibition [3],inhibition [4],inhibition [5],inhibition [6],inhibition [7],inhibition [8],inhibition [9],inhibition [10],inhibition [11],inhibition [12],inhibition [13],inhibition [14],inhibition [15],inhibition [16],inhibition [17],inhibition [18],inhibition [19],inhibition [20]
COc1cc(C=NNc2ncnc3c2cnn3Cc2ccccc2)ccc1O,4.82%,-0.31%,0.37%,-1.3%,2.64%,-7.11%,-6.49%,-0.98%,1.73%,0.65%,4.62%,1.07%,5.08%,-1.78%,-1.84%,-3.99%,-6%,0.04%,–,–
CCn1c(-c2nonc2N)nc2c(C#CCN)ncc(OCCCN)c21,10.1%,1.4%,16.9%,3.15%,5.73%,-1.7%,4.75%,4.76%,36%,3.26%,5.54%,9.18%,33%,-1.32%,1.09%,-7.22%,-2.87%,-0.18%,-4.16%,-1.04%
Fc1ccc(-c2ncn(C3CCNCC3)c2-c2ccnc(Oc3ccccc3)n2)cc1,-1.83%,0.55%,-1%,3.99%,2.25%,1.69%,1.14%,-1.15%,-0.11%,-3.22%,-3.69%,-0.25%,-0.02%,0.89%,1.1%,8.86%,-0.18%,0.83%,2.14%,7.64%
COc1cccc(COc2cc(-n3cnc4ccccc43)sc2C(N)=O)c1,-1.4%,1.11%,1.08%,2.26%,3.47%,1.62%,0.45%,0.5%,0.84%,0.51%,1.31%,0.12%,0.33%,0.16%,-0.81%,3.4%,-0.88%,-1.18%,-0.86%,-4.75%
COc1cc2c(cc1Nc1nc(Nc3ccsc3C(N)=O)c3cc[nH]c3n1)N(C(=O)CN(C)C)CCC2,5.44%,0.93%,1.03%,8.54%,41.3%,-0.5%,-0.53%,31.3%,79.8%,0.47%,3.29%,6.22%,38.3%,1.1%,1.23%,-0.04%,-2.92%,9.46%,-0.68%,5.93%
NS(=O)(=O)c1ccc(-c2ccc3c(NC(=O)C4CC4)n[nH]c3c2)cc1,2.59%,0.57%,-1.27%,-3.09%,3.54%,2.77%,0%,1.16%,0.95%,-0.15%,0.28%,-0.26%,-1.81%,0.51%,0.89%,3.27%,1.79%,5.3%,5.15%,8.87%
CCn1c(-c2nonc2N)nc2c(C#CC(C)(C)O)ncc(OCC3CCNCC3)c21,46.5%,0.98%,12.8%,2.88%,9.61%,4.03%,6.94%,2.14%,17.3%,-3.05%,3.34%,3.02%,21%,1.57%,2.94%,18%,3.58%,5.26%,4.3%,18.4%
